Laboratory results reported in PubChem BioAssay AID602409 (Sanford-Burnham Center for Chemical Genomics, 2012).
The other results are listed elsewhere or left out. Activity calls are given as the source filed them.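 The calls were made as follows: active = mean inhibition over four retests above 40%; inactive = the rest.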

Target: C-X-C chemokine receptor type 6 (Homo sapiens) (UniProt O00574)
Assay: CXCR6 beta-arrestin signal inhibition by hits – cell-based, single concentration, luminescence, confirmation (AID 602409);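 also: receptor stimulated with 10 nM CXCL16 agonist; beta-galactosidase fragment complementation upon beta-arrestin recruitment to receptor; plate controls were CXCL16 plus DMSO for no effect and DMSO without CXCL16 for full effect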
Details: CHO-K1 CXCR6 PathHunter beta-arrestin, at 20 µM, hits give high values

C-X-C chemokine receptor type 6 (Homo sapiens), sequence (O00574 whole entry, looked up, the tested form may be a part): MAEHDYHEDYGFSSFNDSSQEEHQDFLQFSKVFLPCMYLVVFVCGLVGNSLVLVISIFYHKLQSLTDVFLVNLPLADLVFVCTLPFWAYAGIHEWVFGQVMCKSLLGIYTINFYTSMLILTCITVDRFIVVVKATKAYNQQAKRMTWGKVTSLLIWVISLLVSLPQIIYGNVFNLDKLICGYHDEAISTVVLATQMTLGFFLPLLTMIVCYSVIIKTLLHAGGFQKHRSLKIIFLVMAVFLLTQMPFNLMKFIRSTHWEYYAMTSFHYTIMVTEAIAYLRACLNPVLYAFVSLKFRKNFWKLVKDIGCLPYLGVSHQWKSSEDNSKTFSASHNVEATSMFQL

SMILES: CC(=O)OC1C2(CC3N4C(=O)C5(CO)SSC4(CC31O)C(=O)N5C)OC(C)C(C)(C)C2=O (stereo unspecified)
- inhibition: 68.1% (active)
